The values that follow come from a collection of fitness landscapes (doi:10.1016/j.celrep.2020.107928).

Sequences and labels used below:
B1: Caulobacter ParB omega fusion; a variant is named by its letters at X, in order, B8GW30 (parent)
chain: MESVVVGEPGMSEGRRGLGRGLSALLGEVDAAPAQAPGEQLGGSREAPIEILQRNPDQPRRTFREEDLEDLSNSIREKGVLQPILVRPSPDTAGEYQIVAGERAWRAAQRAGLKTVPIMVRELDDLAVLEIGIIENVQRADLNVLEEALSYKVLMEKFERTQENIAQTIGKSXSHVANXMRLLXLPDEVQSYLVSGELTAXHARAIAAAADPVALAKQIIEGGLSVRETEALARKAPNLSAGKSKGGRPPRVKDTDTQALESDLSSVLGLDVSIDHRGSTGTLTITYATLEQLDDLCNRLTRGI

Whole data set: some 81,000 sequences, median “one-hybrid fitness for binding NBS DNA” near -0.1, cut for the highest 2% near 0.36. The full list was thinned out, with the highest values kept by preference.

This test covers variants of B1. Briefly: one-hybrid fitness for binding NBS DNA (the Noc-binding site; scaled: cognate 1, non-cognate 0); higher = stronger binding. Conditions: with NBS DNA site. In outline:
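Selection: bacterial one-hybrid in E. coli USO, HIS3 reporter with the site 19 bp from the promoter, 48 hours at 37°C on M9-minus-histidine plus 0.1 mM IPTG and 5 mM 3-AT. Libraries were Caulobacter ParB with four randomised specificity codons, sequenced on Illumina before and after selection. Fitness is the rescaled log change in variant-to-wild-type read ratio, anchored to the cognate and non-cognate sites.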
Take FTRD: the “one-hybrid fitness for binding NBS DNA” value is at most 0.2. Consider NWLT, for which the “one-hybrid fitness for binding NBS DNA” value was at most 0.2. Turning to YDPL, the “one-hybrid fitness for binding NBS DNA” value is at most 0.2. On to LENS, for which the “one-hybrid fitness for binding NBS DNA” value is at most 0.2. Turning to ALND, the “one-hybrid fitness for binding NBS DNA” value is at most 0.2. In the case of TGNW, the “one-hybrid fitness for binding NBS DNA” value was at most 0.2. On to KKKR, for which the “one-hybrid fitness for binding NBS DNA” value was determined as 0.523. For NKKT the value was at most 0.2. For KKKT the value was 0.427. Regarding KHKS, the “one-hybrid fitness for binding NBS DNA” value was at most 0.2. Turning to KHVR, the “one-hybrid fitness for binding NBS DNA” value is at most 0.2. As to KTVR, the “one-hybrid fitness for binding NBS DNA” value is at most 0.2. Regarding NKKR, the “one-hybrid fitness for binding NBS DNA” value turned out to be 0.3. For KTKR the value was 0.555.

For KHKR, the “one-hybrid fitness for binding NBS DNA” value is 0.396. For KTKP the value was at most 0.2; for KKVT, at most 0.2.

As for KKVR, the “one-hybrid fitness for binding NBS DNA” value was at most 0.2.

In the case of SSSH, the “one-hybrid fitness for binding NBS DNA” value was at most 0.2. Regarding GTSM, the “one-hybrid fitness for binding NBS DNA” value was at most 0.2. For MDYV the value was at most 0.2. As to FTRY, the “one-hybrid fitness for binding NBS DNA” value is at most 0.2.

Consider SQTT, for which the “one-hybrid fitness for binding NBS DNA” value is at most 0.2. Take RWDE: the “one-hybrid fitness for binding NBS DNA” value is at most 0.2.

For GLVI, the “one-hybrid fitness for binding NBS DNA” value is at most 0.2. For CLLR, the “one-hybrid fitness for binding NBS DNA” value was at most 0.2. For DYKR the value was at most 0.2; for FWDR, at most 0.2. For the variant KYKR, the “one-hybrid fitness for binding NBS DNA” value is 0.414. For FWPP the value was at most 0.2.

As for SYYR, the “one-hybrid fitness for binding NBS DNA” value was at most 0.2. For the variant KYYR, the “one-hybrid fitness for binding NBS DNA” value is at most 0.2. Consider KMKR, for which the “one-hybrid fitness for binding NBS DNA” value was 0.4. FWPR: the “one-hybrid fitness for binding NBS DNA” value was 0.486. KMVR: the “one-hybrid fitness for binding NBS DNA” value was at most 0.2. For NMKR, the “one-hybrid fitness for binding NBS DNA” value is 0.201. In the case of SYVR, the “one-hybrid fitness for binding NBS DNA” value was at most 0.2. For SYKR the value was 0.378. Take RDNL: the “one-hybrid fitness for binding NBS DNA” value is at most 0.2. Take KNNH: the “one-hybrid fitness for binding NBS DNA” value was at most 0.2. Turning to FMCG, the “one-hybrid fitness for binding NBS DNA” value was at most 0.2. Turning to KYLR, the “one-hybrid fitness for binding NBS DNA” value is at most 0.2. For the variant VTMQ, the “one-hybrid fitness for binding NBS DNA” value is at most 0.2. As to RNIC, the “one-hybrid fitness for binding NBS DNA” value is at most 0.2. Take AMWM: the “one-hybrid fitness for binding NBS DNA” value is at most 0.2.

For TRYP, the “one-hybrid fitness for binding NBS DNA” value was at most 0.2. For RGPH the value was at most 0.2. For VTSA the value was at most 0.2; for MRFI, at most 0.2. As to CKWS, the “one-hybrid fitness for binding NBS DNA” value was at most 0.2. Consider NQKR, for which the “one-hybrid fitness for binding NBS DNA” value is at most 0.2. For DQKR the value was at most 0.2; for KKKS, 0.425; for KKKN, at most 0.2. Consider FPKR, for which the “one-hybrid fitness for binding NBS DNA” value was at most 0.2. As to KKVS, the “one-hybrid fitness for binding NBS DNA” value is at most 0.2. In the case of KSKR, the “one-hybrid fitness for binding NBS DNA” value amounted to 0.342. Consider KCKR, for which the “one-hybrid fitness for binding NBS DNA” value came out at 0.397. FCKR: the “one-hybrid fitness for binding NBS DNA” value was 0.392. Turning to KPKR, the “one-hybrid fitness for binding NBS DNA” value was at most 0.2. For FSKR the value was 0.218; for KQKR, 0.425; for YLQM, at most 0.2. For the variant MIYY, the “one-hybrid fitness for binding NBS DNA” value was at most 0.2. On to WSMT, for which the “one-hybrid fitness for binding NBS DNA” value is at most 0.2.

With YVTI, the “one-hybrid fitness for binding NBS DNA” value was at most 0.2. For WDTC the value was at most 0.2.

As to QCSV, the “one-hybrid fitness for binding NBS DNA” value is at most 0.2. Regarding QSYV, the “one-hybrid fitness for binding NBS DNA” value is at most 0.2.

QSSV: the “one-hybrid fitness for binding NBS DNA” value was at most 0.2. The value for QRSV was 0.388. As for QMDV, the “one-hybrid fitness for binding NBS DNA” value was at most 0.2.

Regarding QADV, the “one-hybrid fitness for binding NBS DNA” value is at most 0.2. With QARV, the “one-hybrid fitness for binding NBS DNA” value is 0.376.

On to QMYV, for which the “one-hybrid fitness for binding NBS DNA” value was at most 0.2. QSRV: the “one-hybrid fitness for binding NBS DNA” value amounted to 0.396. In the case of QMRV, the “one-hybrid fitness for binding NBS DNA” value was found to be 0.45. For QSDV, the “one-hybrid fitness for binding NBS DNA” value was at most 0.2.

Consider QAYV, for which the “one-hybrid fitness for binding NBS DNA” value is at most 0.2. Regarding QYAA, the “one-hybrid fitness for binding NBS DNA” value is 0.237. For RQRI the value was at most 0.2. As for SPGV, the “one-hybrid fitness for binding NBS DNA” value is at most 0.2. For RRPE the value was at most 0.2. For the variant QMVE, the “one-hybrid fitness for binding NBS DNA” value was at most 0.2. For VKVA the value was at most 0.2; for CPHR, at most 0.2. As for FHQR, the “one-hybrid fitness for binding NBS DNA” value was at most 0.2.

Take QPQV: the “one-hybrid fitness for binding NBS DNA” value was at most 0.2.

DFQV: the “one-hybrid fitness for binding NBS DNA” value was at most 0.2. Regarding QRAV, the “one-hybrid fitness for binding NBS DNA” value worked out at 0.424.

For QCQV, the “one-hybrid fitness for binding NBS DNA” value is at most 0.2. The value for QCAV was at most 0.2. Take QRFV: the “one-hybrid fitness for binding NBS DNA” value worked out at 0.275. Take QRCV: the “one-hybrid fitness for binding NBS DNA” value was determined as 0.406.

Regarding QPCV, the “one-hybrid fitness for binding NBS DNA” value was at most 0.2. As for SFQV, the “one-hybrid fitness for binding NBS DNA” value was determined as 0.447.

Regarding SFRV, the “one-hybrid fitness for binding NBS DNA” value is at most 0.2. Turning to QCCV, the “one-hybrid fitness for binding NBS DNA” value was at most 0.2. The value for QRQV was 0.397.

Turning to SHME, the “one-hybrid fitness for binding NBS DNA” value is at most 0.2. For HLRR the value was at most 0.2; for GKSS, at most 0.2; for QVST, 0.318.

For the variant ALAR, the “one-hybrid fitness for binding NBS DNA” value was at most 0.2. NTES: the “one-hybrid fitness for binding NBS DNA” value was at most 0.2. Turning to QTRV, the “one-hybrid fitness for binding NBS DNA” value stood at 0.576. Consider QKDV, for which the “one-hybrid fitness for binding NBS DNA” value was at most 0.2. For the variant QPRV, the “one-hybrid fitness for binding NBS DNA” value is at most 0.2. Turning to QKRV, the “one-hybrid fitness for binding NBS DNA” value was 0.41.

As to QCGV, the “one-hybrid fitness for binding NBS DNA” value came to 0.221.

On to QKYV, for which the “one-hybrid fitness for binding NBS DNA” value was at most 0.2. For QTDV the value was at most 0.2. For QTYV the value was at most 0.2; for QSGV, at most 0.2; for QCRV, 0.525. For the variant QRGV, the “one-hybrid fitness for binding NBS DNA” value worked out at 0.452. In the case of QCYV, the “one-hybrid fitness for binding NBS DNA” value is at most 0.2. Take LALN: the “one-hybrid fitness for binding NBS DNA” value was at most 0.2. On to NRHK, for which the “one-hybrid fitness for binding NBS DNA” value was at most 0.2. For IQAC the value was at most 0.2.

For the variant EASL, the “one-hybrid fitness for binding NBS DNA” value is at most 0.2. Turning to KDSS, the “one-hybrid fitness for binding NBS DNA” value is at most 0.2. In the case of WRLM, the “one-hybrid fitness for binding NBS DNA” value is at most 0.2. For VHFW, the “one-hybrid fitness for binding NBS DNA” value is at most 0.2. In the case of QRHV, the “one-hybrid fitness for binding NBS DNA” value amounted to 0.439.

For the variant QHRV, the “one-hybrid fitness for binding NBS DNA” value is 0.378. The value for QPHV was at most 0.2. The value for QREV was at most 0.2; that for QRYV was 0.348. On to QHQV, for which the “one-hybrid fitness for binding NBS DNA” value was at most 0.2. The value for QCHV was 0.214. On to QCNV, for which the “one-hybrid fitness for binding NBS DNA” value is at most 0.2. As to QRDV, the “one-hybrid fitness for binding NBS DNA” value was at most 0.2. Regarding QHYV, the “one-hybrid fitness for binding NBS DNA” value is at most 0.2. Take QRRV: the “one-hybrid fitness for binding NBS DNA” value turned out to be 0.574. Consider QRNV, for which the “one-hybrid fitness for binding NBS DNA” value was determined as 0.453. As to KSRF, the “one-hybrid fitness for binding NBS DNA” value was at most 0.2. For EDAY the value was at most 0.2; for VSIE, at most 0.2. The value for RVLI was at most 0.2; that for FHTT was at most 0.2; that for NSFQ was at most 0.2. As for LEVT, the “one-hybrid fitness for binding NBS DNA” value is at most 0.2. Regarding QHSQ, the “one-hybrid fitness for binding NBS DNA” value is at most 0.2. Regarding QSSN, the “one-hybrid fitness for binding NBS DNA” value is at most 0.2. The value for QLST was 0.413. Regarding QHSC, the “one-hybrid fitness for binding NBS DNA” value is at most 0.2. The value for QHST was 0.446.

Take QSST: the “one-hybrid fitness for binding NBS DNA” value turned out to be 0.424. On to QAST, for which the “one-hybrid fitness for binding NBS DNA” value stood at 0.395.

For QLSH, the “one-hybrid fitness for binding NBS DNA” value is at most 0.2. Turning to QGST, the “one-hybrid fitness for binding NBS DNA” value was at most 0.2.

On to QASN, for which the “one-hybrid fitness for binding NBS DNA” value is at most 0.2.
